# MmCpn inh – blocks the Methanococcus maripaludis chaperonin Mm-Cpn. purified Mm-Cpn ATPase, ADP Transcreener TR-FRET. Potency, µM (series often up to 76.9 µM), inactives show at the highest dose activity, negative = inhibition, hits mostly inhibitors. 330,000 compounds, 0.031% hits. AID 504842; also: % is scaled to controls: 0 for no effect and ±100 for the full control effect; nearly all actives have a fitted effect of over 80% in size
#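 Measured: ADP formation by purified Mm-CPN. Conditions: 25 nM protein, 10 uM ATP, Tris pH 7.4 with Mg2+, K+ and DTT, 37°C for 30 min. Detection: Transcreener HTRF after 30 min at room temperature.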
# ClpP mod – qHTS Assay for Activators of ClpP; purified B. subtilis ClpP, FRET peptide cleavage, 20 min; Potency, µM (highest dose often 57.5 µM), without a hit: at the top dose activity change, negative = active; 340,000 compounds, 1.9% hits; active = well fitted falling curve with a large enough effect; inconclusive = small, poorly fitted or top-dose-only effect; inactive = no such curve, though single readings can be large or run the other way; also: the source files actives as falling curves though it sought activators and does not explain the sign; nearly all actives have a fitted effect of over 65% in size
#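 Purified B. subtilis ClpP, 10 microg/mL final in Tris/HCl pH8 with KCl, BSA, glycerol and Tween-20, cleaved an Abz/nitrotyrosine-quenched decapeptide. Fluorescence (ex 320, em 430) was read at 0 and 20 min at room temperature. Delta was normalized to 5.8 microM ADEP and DMSO/no-enzyme controls.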
# a7 integrin act – activates integrin-mediated alleviation for muscular dystrophy | alpha7betagal myoblasts, beta-gal FDG fluorescence, 48 h | Potency, µM (series often up to 38.3 µM), for inactives: at the top dose activation, hits mostly activators | 350,000 compounds, 0.064% hits | AID 624291;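 also: 100% = response of the positive control SU9516; nearly all actives have a fitted effect of over 60% in size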
#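 Alpha7betagal+/- myoblasts (passage 13) were plated 16-24 hr, then exposed to compounds (1:260 dilution of DMSO stock) for 48 hours at 37C. After MPER lysis, β-galactosidase reporter activity was read as FDG fluorescence (ex 480/em 540) after 30 minutes.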
# p53 reactivation – re-activators of mutant p53. H1299 p53-A138V BP100-luciferase reporter, luminescence, 24 h. Potency, µM (highest dose often 92.2 µM), for the others: at the top dose activity change, positive = activation, actives largely listed as activators. 320,000 compounds, 0.063% hits. AID 504706; also: % of control where 0% means no effect; nearly all actives have a fitted effect of over 45% in size
#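 H1299 (p53-null), stable ts p53-A138V + BP100-Luc; 1000 cells/well, Opti-MEM/10% FBS; cpd 4 pt, 1:5; 24 h, 37 deg C, 5% CO2; detection reagent 10 min RT; luminescence.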
# Eya2 phos inh – Eya2 (human) phosphatase inhibition; O00167; recombinant Eya2, OMFP fluorescence dephosphorylation (OMFP is methylfluorescein phosphate); Potency, µM (doses to about 76.9 µM), inactives show at the highest dose activity, negative = inhibition, usual class: inhibitors; 330,000 compounds, 0.006% hits; AID 488837; also: % is scaled to controls: 0 for no effect and ±100 for the full control effect
#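 Eya2 (0.2 uM) preincubated 10 min at ambient with compound, then OMFP substrate added at 50 uM; 10 min reaction in 50 mM HEPES pH 7.5, 50 mM NaCl, 5 uM MgCl2, 0.05% BSA, 1 mM DTT. Fluorescence read at Ex 485/Em 525 nm.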
# USP2a inh – blocks human ubiquitin-specific protease USP2a | O75604 | USP2 core, Ub-CHOP2 coupled fluorogenic reporter, 485/531 | Potency, µM (top dose mostly 38.3 µM), for inactives: top-dose activity change, negative = inhibition, actives largely listed as inhibitors | 330,000 compounds, 0.01% hits | AID 463254;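 also: plate controls were DMSO wells for no effect and full inhibition by NEM control for full effect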
#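 Deubiquitinase activity read as fluorescence (485/531 nm) after Ub-CHOP2 cleavage activates the enterokinase reporter on its substrate; USP2 core 10nM, Ub-CHOP2 and substrate 25nM each, 30min compound preincubation then 60min RT; data normalized to NEM, curves fitted.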
# An asterisk follows results filed as active; ? = inconclusive; nt = no result given; [ ] = another dose, or the depositor's remark. This excerpt belongs to a sample that is enriched for hits. Unless noted, calls follow the shape of the dose curve; as a rule, active = well fitted curve in the direction sought with a large enough effect; inconclusive = small, poorly fitted or top-dose-only effect, or another doubt; inactive = no such curve, though single readings can be large; an effect the other way counts as inactive or inconclusive. Potency is read from the fitted curve at half-maximal effect.
SMILES,MmCpn inh,ClpP mod,a7 integrin act,p53 reactivation,Eya2 phos inh,USP2a inh
COc1ccc(CN2CC[C@H]3C=CC[C@@H](C(=O)NC4CCCCC4)[C@H]3C2=O)cc1OC,nt,1%,nt,nt,nt,nt
CC(=O)O/N=C(/C)c1ncc(C(F)(F)F)cc1N1CCOCC1,-1%,14µM*,16%,-2%,6%,1%
COc1ccccc1-c1nnc(-c2ccc(C)cc2)o1,nt,nt,11%,nt,nt,nt
N#Cc1nc(-c2ccc(COc3ccc(Cl)cc3)o2)oc1N1CCN(c2ccccc2)CC1,nt,-8%,nt,nt,nt,nt
C=CCSc1nnc(-c2cc3c(-c4ccccc4)nn(C)c3s2)n1C,0%,28µM*,0%,5%,-13%,-5%
O/N=C(/C[n+]1ccsc1)c1ccc(I)cc1,nt,-1%,nt,nt,nt,nt
CCSc1nnc(-c2cccs2)o1,0%,28µM*,-23%,?,11%,5%
COc1ccc(-c2nc(C#N)c(N3CCCCC3)o2)cc1,-3%,-2%,16%,2%,-13%,-9%
O=C1c2cccc(OCC(=O)N3N=C(c4cccs4)CC3c3ccc(F)cc3)c2CCN1Cc1cccnc1 (centres undefined),-16%,28µM*,-29%,-6%,0%,-7%
CCCCCC1CC1C(=O)N/N=C/c1ccc(N(C)C)cc1 (centres undefined),2%,35µM*,-5%,3%,-4%,1%
c1ccc(Cn2c(SCc3cn4cccnc4n3)nnc2-c2ccco2)cc1,-16%,16µM*,-4%,-1%,-2%,0%
O=C(c1ccc(Cl)c(S(=O)(=O)N2CCCCC2)c1)N1CCCCC1,-2%,0%,-43%,-15%,-1%,3%
Cc1ccc(CC(=O)Nc2ccc(S(=O)(=O)Nc3ncccn3)cc2)cc1,0%,nt,19%,11%,9%,4%
CCOC(=O)C1(C)C=C(Nc2cccc(C(=O)O)c2)C(=O)N1c1ccccc1 (centres undefined),nt,-6%,nt,nt,nt,nt
COc1cc2c(NC3CCN(C(C)C)CC3)nc(N3CCCN(C)CC3)nc2cc1OCCCN(C)C,nt,5%,nt,nt,nt,nt
CC(C)(C)CC(C)(C)N=C1Nc2cc(Cl)c(Cl)cc2N[C@]12C[C@H]1CCCC(=O)N3CC[C@@H](C2)[C@@H]13,nt,-4%,nt,nt,nt,nt
Cc1cc(=O)oc2n[nH]c(-c3ccccc3)c12,-2%,25µM*,-19%,1%,0%,3%
Cc1ccsc1CNCC(O)c1ccccc1 (centres undefined),0%,nt,-3%,nt,12%,1%
COc1ccc2nc(-c3ccccc3)nc(C3CCCCC3)c2c1,-2%,?,2%,5%,-20%,-1%
O=C(NC1CCC(O)CC1)c1ccc(-c2ccc(Cl)cc2)o1 (centres undefined),-1%,25µM*,9%,18%,-31%,7%
O=C(O)CCc1ccc(-c2ccc(Br)cc2)n1Cc1ccco1,0%,-9%,-7%,1%,-17%,3%
CC(C(=O)NC1CCCC1)N(C(=O)Cn1nnc(-c2ccc(F)cc2)n1)c1ccccc1F (centres undefined),4%,nt,5%,-9%,-4%,-5%
COc1ccccc1-n1nc(-c2ccccc2)c2cnc3c(F)cc(F)cc3c21,nt,-8%,nt,nt,nt,nt
Cc1ccc(NC(=O)CSc2nc(-c3ccco3)nc3cc(=O)[nH]n23)cc1C,nt,3%,nt,nt,nt,nt
O=C(CSc1nc2[nH]c(=O)cc(O)c2s1)Nc1nccs1,-4%,32µM*,5%,4%,-1%,1%
SMILES,MmCpn inh,ClpP mod,a7 integrin act,p53 reactivation,Eya2 phos inh,USP2a inh
CC(Sc1nc(-c2ccccc2)c(-c2ccccc2)[nH]1)C(=O)NCC1CCCO1 (centres undefined),nt,28µM*,-7%,nt,nt,nt
O=C(CN1C(=O)c2ccccc2C1=O)N1CCCCC1,0%,1%,-18%,1%,-7%,2%
Cc1nc2ccccc2c(=O)n1C1CCCCCC1,?,25µM*,-8%,-6%,0%,0%
O=C1/C(=C/c2cccc([N+](=O)[O-])c2)CCc2ccccc21,-2%,0%,-31%,?,-14%,-2%
COc1ccccc1C(=O)NCCOc1ccc(C(C)(C)C)cc1,1%,1%,8.9µM*,-83%,-19%,5%
CSc1ccc(CNC(=O)CCn2ccc3cc(S(=O)(=O)N4CCC(C)CC4)ccc32)cc1,nt,-4%,nt,nt,nt,nt
Cc1oncc1-c1cn2ccccc2n1,-1%,25µM*,-15%,5%,21%,0%
CC1CCC2(CC1)Nc1ccccc1C(=O)N2c1ccccc1 (centres undefined),0%,28µM*,9%,16%,-2%,2%
CC(C)n1ncc2c(C(=O)NCCc3ccc(S(N)(=O)=O)cc3)cc(C3CC3)nc21,2%,32µM*,-17%,-7%,6%,1%
O=C(Nc1cccn(Cc2ccccc2)c1=O)NC1CCCCC1,-2%,20µM*,-14%,8%,12%,0%
COCCNc1nc(-c2cc(F)ccc2C)c2sc(-c3ccccc3)cc2n1,nt,5%,nt,nt,nt,nt
O=C(Nc1ccc2nc(SCC(=O)N3CCCc4ccccc43)sc2c1)c1ccccc1,nt,14µM*,nt,nt,nt,nt
CCOC(=O)CN1C(=O)C(=O)N(Cc2c(Cl)cccc2Cl)C1=O,-1%,nt,0%,1%,14%,19%
CN(C)S(=O)(=O)c1cccc(COc2ccccc2C(=O)Nc2ccccc2)c1,-6%,-12%,?,-25%,8%,2%
CSc1cccc(Nc2cc(C(=O)NCCCN(Cc3ccccc3)C(C)C)c3ccccc3n2)c1,nt,35µM*,nt,nt,nt,nt
CCOC(=O)Nc1ccc(/C=C/c2ccnc3ccccc23)cc1,nt,-1%,nt,nt,nt,nt
O=C(c1cc(-c2ccc(Cl)s2)nc2ccccc12)N1CCCC1,nt,32µM*,10%,nt,nt,nt
CC(Oc1ccccc1)c1ccnc2nc(/N=C/N(C)C)nn12 (centres undefined),-2%,28µM*,-14%[7.66 µM],-29%,8%,0%
O=C1CCCN1CCCNc1ncnc2c1[nH]c1ccc(Cl)cc12,-1%,25µM*,-19%,-16%,-32%,-1%
Cc1ccccc1NC(=O)CN1C(=O)NC(C)(c2ccc3c(c2)OCO3)C1=O (centres undefined),1%,16µM*,1%,4%,10%,5%
COc1cccc(NC(=O)CSc2nc(=O)n(Cc3ccncc3)c3c2CCC3)c1,nt,-3%,nt,nt,nt,nt

# Bioassay records as filed in PubChem.
